Screening results deposited in PubChem by several laboratories.
PvdQ inh: P. aeruginosa PvdQ acylase inhibition | inhibition, % at 10 µM | AID 488965 | hit rate 0.063% among 340,000 | purified PvdQ acylase, fluorescence plate reader; in the data active = inhibition above about 30%, passing the limit was not always enough
HDAC3 inhib: human HDAC3 inhibition; O15379; recombinant HDAC3, fluorogenic peptide/trypsin coupled, fluorescence; inhibition, % at 8.3 µM; hit rate 0.15% among 320,000; AID 2718; in the data active = inhibition above about 26%, passing the limit was not always enough
Target sequence (O15379 whole entry, looked up): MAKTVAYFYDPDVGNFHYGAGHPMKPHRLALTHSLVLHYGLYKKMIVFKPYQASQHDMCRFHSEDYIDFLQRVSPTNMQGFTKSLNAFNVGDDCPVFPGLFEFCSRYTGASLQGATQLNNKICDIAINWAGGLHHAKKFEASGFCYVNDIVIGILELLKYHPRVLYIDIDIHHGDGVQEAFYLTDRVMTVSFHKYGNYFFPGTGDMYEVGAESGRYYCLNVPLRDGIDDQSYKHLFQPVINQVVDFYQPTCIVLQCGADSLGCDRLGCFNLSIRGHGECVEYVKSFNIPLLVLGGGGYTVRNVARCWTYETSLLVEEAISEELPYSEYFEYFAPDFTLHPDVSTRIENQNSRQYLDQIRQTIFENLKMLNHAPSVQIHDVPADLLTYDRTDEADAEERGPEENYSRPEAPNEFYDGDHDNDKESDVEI
p-CIP stab down: p/CIP protein destabilization. F442A p/CIP-EGFP cells, EGFP fluorescence, 16 h. decrease of EGFP signal, % at 10 µM. Q05BA5. hit rate 0.01% among 290,000;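 active = EGFP signal decrease of at least 30% at 10 µM or well 3 SD below plate mean, unless failing retest; inactive = the rest, including hits failing retest or dose response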
JMJD2C inh: blocks human GASC-1 demethylase activity; Q9H3R0; GST-JMJD2C(1-420) H3K9me3 demethylation, DELFIA europium; inhibition, % at 2.35 µM; hit rate 0.069% among 330,000; AID 2099;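 active = more than half of a compound's replicate wells show inhibition beyond 50%, single wells judged on their own value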;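 also: signal counts dimethyl H3K9 product captured on neutravidin plate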
PHOSPHO1 block: inhibitors of human PHOSPHO1 phosphatase; hit rate 1.1% among 290,000; recombinant PHOSPHO1, absorbance phosphatase assay; Q8TCT1; inhibition, % at 13.3 µM; in the data active = inhibition above about 60%
Mot1-301 SUMO: blocks SUMOylation pathway, rescuing yeast Mot1-301 growth | hit rate 1% among 320,000 | growth rescue, % at 18.8 µM | S. cerevisiae Mot1-301 growth rescue, ATP luminescence, 38.5C; percent above DMSO median, 100 means doubled | AID 2716;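 active = every valid replicate shows activation above 250% relative to neutral control wells; inactive = the rest, any valid replicate at or below 250%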
Each line names hits and unclear results; the compound was inactive in the other large screens. Sampled rows, rich in hits. Any-hit rate of the full collection: about 2.2%.

O=c1cc(-c2ccccc2Cl)oc2cccc(O)c12	none
O=C(Cc1ccc([N+](=O)[O-])cc1)Oc1ccccc1	none (no result: HDAC3 inhib, p-CIP stab down, JMJD2C inh, PHOSPHO1 block, Mot1-301 SUMO)
COc1ccc(NC(=O)CN(C)S(=O)(=O)c2ccc3[nH]c(=O)oc3c2)cc1	PHOSPHO1 block 63
O=C(Nc1cccc(S(=O)(=O)N2CCCC2)c1)c1cccc(OC(F)F)c1	Mot1-301 SUMO 353 (no result: p-CIP stab down, PHOSPHO1 block)
Cc1cc(-c2n[nH]c(=S)n2/N=C/C=C/c2ccccc2)n[nH]1	none
N#C/C(=C/c1ccco1)c1nc2ccccc2s1	PvdQ inh 41
COc1cccc(C2/C(=C(\O)c3ccc4c(c3)OCCO4)C(=O)C(=O)N2CCN(C)C)c1 (centres undefined)	Mot1-301 SUMO 352.5
CC(C)(C)NC(=O)C[C@H]1C[C@H](C(=O)N2CCOCC2)[C@@]2(C)c3[nH]c4ccc(Cl)cc4c3CCN2C1=O	none (no result: HDAC3 inhib, p-CIP stab down, JMJD2C inh, PHOSPHO1 block, Mot1-301 SUMO)
COc1cccc(/C=N/Nc2ccc(S(=O)(=O)O)cc2)c1O	PHOSPHO1 block 92.2
COc1ccccc1/C=C/C=N/n1c(-c2cc(C)[nH]n2)n[nH]c1=S	PHOSPHO1 block 62.2
CCN(CC)CCCNC(=O)CCC(=O)Nc1ccc2nc(N3CCCCC3)cc(C)c2c1	Mot1-301 SUMO 888.6 (no result: HDAC3 inhib)
CC(=O)NCCc1nc2cc(NC(=O)COc3cccc(C)c3)ccc2n1C	none
CSc1sc(-c2n[nH]c(=S)n2C)c2c1C=CCC2	HDAC3 inhib 34
Cc1ccc(C(=O)CSC2=C(C#N)C(c3ccco3)C3=C(CC(C)(C)CC3=O)N2)cc1 (centres undefined)	PHOSPHO1 block 76
Cc1n[nH]c(=S)n1-c1ccc(Cl)cc1	none
CCN(c1ccc(NC(=O)CSc2nnc3nc(C)cc(C)n23)cc1)C(C)C	PHOSPHO1 block 73
C=CCn1c(COc2ccc(F)cc2)nnc1SCC(=O)N1CC(=O)Nc2ccccc21	PHOSPHO1 block 73.5
C#CC(=O)N(c1cccc(OC)c1)C(C(=O)NC1CCCC1)c1cccs1 (centres undefined)	Mot1-301 SUMO 331
Cc1[nH]c2ccccc2c1/C=N/NC(=O)c1ccccc1	none
O=C(CNC(=O)c1cccs1)c1ccc([N+](=O)[O-])cc1	PHOSPHO1 block 67
CC1=NNC(=O)C1CCC(=O)N/N=C/c1c(Cl)cccc1Cl (centres undefined)	PHOSPHO1 block 65
Cc1cc(C(=O)NNC(=O)c2cccc(N(C)C)c2)c(C)o1	HDAC3 inhib inconclusive
CCOCCCNC(=O)C1CCN(S(=O)(=O)c2ccc3nc4c(c(C(=O)O)c3c2)CCCCC4)CC1	none
NNC(=O)c1nn(-c2ccc(Cl)cc2)ccc1=O	JMJD2C inh 55
O=C(CSc1c(Cl)cccc1Cl)NC1CCCc2ccccc21 (centres undefined)	Mot1-301 SUMO 349 (no result: HDAC3 inhib)
O=C(NCc1cccc(F)c1)C1CCN(S(=O)(=O)Cc2ccccc2)CC1	JMJD2C inh 73
CCOC(=O)C(NC(=O)N(C)C)(Nc1sc(C)c(CC)c1C#N)C(F)(F)F (centres undefined)	HDAC3 inhib 32
CCOC(=O)c1c(NC(=O)CSc2nnnn2-c2ccc(OC)cc2)sc(C)c1C	PHOSPHO1 block 87
CN(c1cccc(NC(=O)Nc2cccc(Cl)c2)c1)S(C)(=O)=O	none
CC1CCN(S(=O)(=O)c2ccc(NC(=O)[C@@H]3CCCN3C(=O)c3cccs3)cc2)CC1	none (no result: p-CIP stab down, PHOSPHO1 block)
Cn1cnnc1Sc1nc2ccccc2nc1NS(=O)(=O)c1ccccc1	PHOSPHO1 block 62.2
COc1ccc(NC(=O)COCC(=O)Nc2ccc(C)cc2)cc1	none
O=C(Nc1nnc(C2=COCCO2)o1)c1cccc([N+](=O)[O-])c1	none
CCN(CC)c1ccc(NC(=O)COC(=O)c2cccs2)cc1	PHOSPHO1 block 100
O=C(NC1CC2CCC1C2)C1COc2ccccc2O1 (centres undefined)	HDAC3 inhib inconclusive, JMJD2C inh 68
CS(=O)(=O)c1ccccc1C(=O)N(CCc1ccccc1)Cc1ccccc1	none
COc1ccccc1/C=C/C(=O)Nc1cccc(C(C)=O)c1	PHOSPHO1 block 68.6
COc1ccc(O)c(CN2CCC(n3nccc3NC(=O)c3ccccc3Cl)CC2)c1	none
CN(C)S(=O)(=O)N1CCc2ccccc21	none
COC(=O)c1cc(NC(=O)CN(c2ccc3c(c2)OCO3)S(C)(=O)=O)ccc1Cl	none
O=C(Cc1ccc(Cl)cc1)NNC(=O)c1ccco1	none
Cc1cc(=O)c(C(=O)O)cn1Nc1ccc(F)cc1	none (no result: Mot1-301 SUMO)
CCOC(=O)c1c(NC(=O)COC(=O)CCOc2ccc(C)cc2)sc(C(=O)N(C)C)c1C	none (no result: p-CIP stab down, PHOSPHO1 block)
Cc1ccc(NCC(=O)Nc2c(C)n(C)n(-c3ccccc3)c2=O)cc1S(=O)(=O)N(C)C	none
